Screening data as filed in PubChem BioAssay.
SW480 rereplic – induces DNA re-replication in SW480 colon adenocarcinoma cells; AID 624297; Potency, µM (series often up to 46.1 µM), usual class: activators; SW480 DNA re-replication, Hoechst DNA content imaging, 48 h; 340,000 tested, 1.8% active; further: nearly all actives have a fitted effect of over 55% in size
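Per well, 250 cells were exposed to pinned compound for 48 hr. Nuclear DNA was visualised with Hoechst (40 min, 37 C) and total object intensity recorded by fluorescence scanning.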
IL-1B inflam inh – inhibitors of inflammasome signaling (IL-1 beta secretion). THP-1 LPS/ATP IL-1B secretion, AlphaLISA, 16 h; stronger effect = lower value. 360,000 tested, 4.7% active. activity change, % at 57.5 µM; in the data active means activity change below about -50%; inconclusive means mostly about -30% to -49%
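THP-1 cells pretreated 1 hr with compounds (up to 57.5 uM final), then stimulated with LPS (250 ng/mL final) plus ATP (1.25 mM final); secreted IL-1B measured by AlphaLISA after 16 hr, decreased signal indicating inhibition.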
Gal4-VP16 FLuc – Gal4-VP16 reporter inhibition counter-screen. Drosophila S2 Gal4-VP16 UAS-luciferase, luminescence, 20 h. Potency, µM (titrated, usually from 53.6 µM), usual class: inhibitors. 310,000 tested, 3.5% active. AID 2546;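 further: Gal4-VP16 expression switched on by copper sulfate through the metallothionein promoter; nearly all actives have a fitted effect of over 50% in size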
MCF10A rerep – DNA re-replication induction in MCF 10a cells; AID 624296; MCF 10A DNA re-replication, Hoechst nuclear intensity, 48 h; Potency, µM (titrated, usually from 46.1 µM), usual class: activators; 350,000 tested, 2.9% active; further: nearly all actives have a fitted effect of over 50% in size
RORg inh – ROR gamma (mouse) transcription inhibition. P51450. Drosophila S2 Gal4-RORgamma UAS-luciferase reporter, 20 h. Potency, µM (highest dose often 53.6 µM), usual class: inhibitors. 310,000 tested, 5.4% active. AID 2551; further: nearly all actives have a fitted effect of over 60% in size
Target sequence (P51450 whole entry, looked up, the tested form may be a part): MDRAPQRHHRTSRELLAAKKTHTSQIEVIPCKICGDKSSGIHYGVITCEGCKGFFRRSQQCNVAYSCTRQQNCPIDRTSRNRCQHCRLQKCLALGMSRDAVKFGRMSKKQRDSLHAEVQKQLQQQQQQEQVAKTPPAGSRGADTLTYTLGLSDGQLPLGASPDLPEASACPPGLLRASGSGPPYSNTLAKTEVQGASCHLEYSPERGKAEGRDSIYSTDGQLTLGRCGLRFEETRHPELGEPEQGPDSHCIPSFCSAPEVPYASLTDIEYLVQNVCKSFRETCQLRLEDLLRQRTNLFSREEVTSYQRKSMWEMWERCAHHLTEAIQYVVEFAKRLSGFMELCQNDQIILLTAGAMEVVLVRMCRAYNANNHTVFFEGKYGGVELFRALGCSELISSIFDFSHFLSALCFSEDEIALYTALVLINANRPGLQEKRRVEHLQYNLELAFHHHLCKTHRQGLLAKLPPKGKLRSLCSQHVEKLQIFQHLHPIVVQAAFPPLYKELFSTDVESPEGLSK
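ROR gamma transcriptional activity was tracked as Gal4-UAS luciferase output in stably transfected Drosophila Schneider cells, with compound added 1 hr before 700 uM copper sulfate induction and a 20 hr ambient-temperature incubation.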
Large screens that a line does not name were inactive. Sampled rows, rich in hits. Any-hit rate of the full collection: about 11%. Unless noted, the call rests on the fitted dose curve; in most records, active means well fitted curve in the direction sought with a large enough effect; inconclusive means small, poorly fitted or top-dose-only effect, or another doubt; inactive means no such curve, though single readings can be large; an effect the other way counts as inactive or inconclusive.

CCC(Sc1ccccn1)C(=O)Nc1nnc(C)s1 (stereo not given)	MCF10A rerep inconclusive, RORg inh 10µM
COC(=O)/C(=C/c1cccnc1)NC(=O)c1ccccc1	RORg inh inconclusive
COc1ccc(NC(=S)NCc2cccs2)cc1	SW480 rereplic inconclusive, Gal4-VP16 FLuc inconclusive, MCF10A rerep inconclusive, RORg inh 4µM
Cc1ccc(NC(=O)C2C3C=CC4(O3)C2C(=O)N(CCCN2CCOCC2)C4C(=O)NC2CCCCC2)cc1Cl (stereo not given)	none
S=C(NCc1ccncc1)Nc1cccc(Cl)c1	none
COc1ccc(NC(=O)CC2C(=O)N(c3ccc(F)cc3)C(=S)N2NC(=O)c2ccc(Cl)cc2)cc1 (stereo not given)	Gal4-VP16 FLuc 20µM, MCF10A rerep inconclusive, RORg inh 11µM
O=C1CC(c2ccc(F)cc2)CC2=C1C=Nc1ccccc1N2 (stereo not given)	IL-1B inflam inh -93.1, MCF10A rerep inconclusive
O=C(NCc1ccco1)c1cnn2c(C(F)(F)F)cc(-c3ccccc3)nc12	IL-1B inflam inh inconclusive, Gal4-VP16 FLuc 11µM, RORg inh 16µM
COc1ccc(CN2CCN(Cc3c[nH]c4ccccc34)CC2CCO)c(F)c1 (stereo not given)	IL-1B inflam inh inconclusive
CC(C)OC(=O)C(=O)NNc1ccccc1	MCF10A rerep 10.3µM
Cc1cccc(N2CCN(S(=O)(=O)c3ccc(-c4ccc(=O)[nH]n4)o3)CC2)c1C	SW480 rereplic inconclusive, Gal4-VP16 FLuc inconclusive, MCF10A rerep 21µM
O=C(CCn1c(=S)[nH]c2cc3c(cc2c1=O)OCO3)NCCc1ccccc1Cl	none (no result: SW480 rereplic, Gal4-VP16 FLuc, MCF10A rerep, RORg inh)
CCOC(=O)C(=O)N(C)c1c(CC)nc2c(OCCC3CCCCC3)cccn12	none (no result: SW480 rereplic, Gal4-VP16 FLuc, MCF10A rerep, RORg inh)
CNC(=S)N=Nc1c(O)[nH]c2ccc(C(C)C)cc12	Gal4-VP16 FLuc 2.82µM, RORg inh 3.98µM
O=C(Nc1cccc(C(=O)N2CCCCC2)c1)C1CC1	none (no result: Gal4-VP16 FLuc, RORg inh)
COc1ncc2nc(-c3ccccc3)c(=O)n(CCc3ccccc3)c2n1	none (no result: SW480 rereplic, IL-1B inflam inh, MCF10A rerep)
CN(Cc1c(F)cccc1Cl)C(=O)CNC(=O)c1cccs1	Gal4-VP16 FLuc inconclusive
COCCN1CSC(=S)N(Cc2ccco2)C1	SW480 rereplic 5.8µM, MCF10A rerep inconclusive, RORg inh inconclusive
COc1ccc(SCCN2CC[C@@H](C(C)(C)C)CCC2=O)cc1	MCF10A rerep 9.2µM (no result: Gal4-VP16 FLuc, RORg inh)
OC(c1ccc(Cl)c(F)c1)c1ncc(-c2cccc(C(F)(F)F)c2)[nH]1 (stereo not given)	none (no result: SW480 rereplic, Gal4-VP16 FLuc, MCF10A rerep, RORg inh)
Cc1nn(C)c(C)c1/C=C(/C(=O)C(C)(C)C)n1cncn1	SW480 rereplic inconclusive, IL-1B inflam inh -57.0, MCF10A rerep inconclusive
Cc1ccc(S(=O)(=O)N(C)C)cc1NC(=O)CN1C(=O)NC2(CCc3ccccc32)C1=O (stereo not given)	none (no result: SW480 rereplic, Gal4-VP16 FLuc, MCF10A rerep, RORg inh)
Cc1noc(C)c1CSCC(=O)Nc1nc2ccc(S(C)(=O)=O)cc2s1	none (no result: Gal4-VP16 FLuc, RORg inh)
C=C1C(=O)C=C[C@]2(C)C[C@@H]3OC(=O)[C@](C)(O)[C@H]3C[C@@H]12	SW480 rereplic inconclusive, IL-1B inflam inh -110.1, Gal4-VP16 FLuc inconclusive, MCF10A rerep 6.51µM, RORg inh inconclusive
N#Cc1c(NC2CCCCC2)nc(-c2ccco2)c2c1CCCC2	SW480 rereplic 13µM, MCF10A rerep 16µM
Cc1ccc(S(=O)(=O)N(C)C[C@H]2Oc3c(NC(=O)Nc4cccc5ccccc45)cccc3C(=O)N([C@@H](C)CO)C[C@@H]2C)cc1	IL-1B inflam inh inconclusive (no result: Gal4-VP16 FLuc, RORg inh)
N=C1N(c2ccccc2)C(=S)C(=Nc2ccccc2)N1c1ccccc1	SW480 rereplic inconclusive, MCF10A rerep 18.4µM (no result: Gal4-VP16 FLuc, RORg inh)
O=C1NC(c2ccc(Cl)cc2)Nc2ccccc21 (stereo not given)	RORg inh inconclusive
COCCCNC(=O)CC1C[C@H](C(=O)N2CCCCC2)[C@@]2(CCc3ccccc3)c3[nH]c4ccc(OC)cc4c3CCN2C1=O (stereo not given in full)	SW480 rereplic 18.4µM (no result: Gal4-VP16 FLuc, RORg inh)
COc1ccc(CCn2c(=N)c(C(=O)NC3CCCC3)cc3c(=O)n4ccccc4nc32)cc1OC	SW480 rereplic inconclusive, MCF10A rerep 16µM
CC1(C)CC2CC(C)(CN2C(=S)Nc2ccccc2F)C1 (stereo not given)	RORg inh 4µM
CCCCCCn1c(=O)n2n(c1=O)C[C@]1(OC(=O)NC3CC3)CN(S(=O)(=O)c3ccc(C)cc3)C[C@]1(O)C2	none (no result: SW480 rereplic, Gal4-VP16 FLuc, MCF10A rerep, RORg inh)
CC(=O)c1cccc(NC(=O)c2ccc3c(c2)CCCC3)c1	IL-1B inflam inh inconclusive, Gal4-VP16 FLuc 2.8µM, RORg inh 1.4µM
O=C(Nc1nc2ccccc2[nH]1)c1ccc(Cl)c(S(=O)(=O)N2CCCC2)c1	SW480 rereplic inconclusive, IL-1B inflam inh -59, Gal4-VP16 FLuc 8.9µM, MCF10A rerep inconclusive, RORg inh 6.3µM
COc1ccc(NC(=S)N=Nc2c(O)[nH]c3ccccc23)cc1	Gal4-VP16 FLuc 3.55µM, RORg inh 1.26µM
O=C(Nc1ccccc1)c1cc(C2CCCCN2S(=O)(=O)c2ccc(F)cc2F)on1 (stereo not given)	none (no result: SW480 rereplic, Gal4-VP16 FLuc, MCF10A rerep, RORg inh)
O=C(O)c1cc2ccc(O)cc2oc1=O	none (no result: SW480 rereplic, Gal4-VP16 FLuc, MCF10A rerep, RORg inh)
O=C(O)c1ccc2[nH]c3c(c2c1)CSCC3	none
CC=C(Cl)Cl	none (no result: SW480 rereplic, IL-1B inflam inh, MCF10A rerep)
Cc1cccc(C2=NN(c3ccccc3)[C@@H](C(=O)N3CCOC3=O)[C@@H]2c2ccc(F)cc2)c1	SW480 rereplic inconclusive, MCF10A rerep inconclusive
COCCn1nnnc1C(C(C)C)N(Cc1cccnc1)Cc1cc2cc(OC)ccc2[nH]c1=O (stereo not given)	none
COc1ccc2nc3c(c([Si](C)(C)C(C)(C)C)c2c1)Cn1c-3cccc1=O	Gal4-VP16 FLuc 11µM, RORg inh 13µM (no result: SW480 rereplic, IL-1B inflam inh, MCF10A rerep)
CCOC(=O)C1CCN(Cc2cc(Cl)c3ccccc3c2O)CC1	SW480 rereplic inconclusive, Gal4-VP16 FLuc inconclusive, MCF10A rerep 18µM
Cc1ccccc1[C@@]1(C)ON(c2ccccc2C(F)(F)F)C1=O	IL-1B inflam inh -84.8, MCF10A rerep inconclusive (no result: Gal4-VP16 FLuc, RORg inh)
COc1ccc(OC)c(N/C=C2/CCCCC2=O)c1	none
Cc1c(CN(C)Cc2cn(C)nc2-c2ccccc2F)[nH]c2ccccc12	SW480 rereplic inconclusive, IL-1B inflam inh inconclusive, MCF10A rerep 18µM
O=C(COC(=O)CNS(=O)(=O)c1ccccc1)Nc1ncc(Cl)cc1Cl	none (no result: Gal4-VP16 FLuc, RORg inh)
O=c1cc(CN2CCCC2)c2c(ccc3ccccc32)o1	none (no result: SW480 rereplic, Gal4-VP16 FLuc, MCF10A rerep, RORg inh)
CC(=O)OCCNc1cc(SCc2ccco2)c2nonc2c1[N+](=O)[O-]	SW480 rereplic inconclusive, IL-1B inflam inh -52, Gal4-VP16 FLuc inconclusive, RORg inh 11µM
CC1(C(=O)NS(=O)(=O)c2ccccc2C(F)(F)F)CCN1C(=O)CCC1CCCC1 (stereo not given)	none (no result: SW480 rereplic, Gal4-VP16 FLuc, MCF10A rerep, RORg inh)
